Assay outcomes from PubChem BioAssay.
Pf growth 96h – Primary qHTS for delayed death inhibitors of the malarial parasite plastid, 96 hour incubation; Potency, µM (doses to about 28.7 µM), inactives show at the highest dose activity change, negative = inhibition, hits mostly inhibitors; AID 504834, 2011; P. falciparum luciferase reporter growth, 96 h; actives 6.9% (n = 320,000); note: % is set by controls: 0 for no effect and ±100 for the full control effect
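Readout is luminescence from an integrated firefly luciferase in P. falciparum. Red cells, 2% hematocrit and 0.05% parasitemia final, were cultured with compound through two parasite generations (96 hours) at 37 C, 5% CO2.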
Sm TGR block – qHTS Assay for the Inhibitors of Schistosoma Mansoni Peroxiredoxins; Schistosoma mansoni thioredoxin glutathione reductase (TGR), Q962Y6; purified TGR, DTNB reduction, TNB absorbance 405 nm; actives 3% (n = 360,000); Potency, µM (titrated, usually from 114 µM), for the others: at the top dose activity change, negative = inhibition, usual class: inhibitors; AID 485364, 2010; note: % is set by controls: 0 for no effect and ±100 for the full control effect; nearly all actives have a fitted effect of over 60% in size
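First, TGR (20 nM dispensed) and NADPH were mixed with compound. Second, a 15 min room-temperature incubation followed. Third, further NADPH and then DTNB were added to start the reaction. Finally, TNB absorbance was monitored kinetically.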
SARS PLP yeast – qHTS of Yeast-based Assay for SARS-CoV PLP. S. cerevisiae expressing SARS-CoV PLpro, growth rescue. Potency, µM (titrated, usually from 32.9 µM), without a hit: at the highest dose activity, positive = growth rescue, usual class: activators. actives 0.19% (n = 330,000). AID 485353, 2010; calls by dose curve; note: 0% is about no effect; nearly all actives have a fitted effect of over 55% in size
Pf growth 48h – Primary qHTS for delayed death inhibitors of the malarial parasite plastid, 48 hour incubation; P. falciparum luciferase growth in erythrocytes, 48 h; Potency, µM (top dose mostly 28.7 µM), for the others: at the top dose activity change, negative = inhibition, hits mostly inhibitors; actives 5.9% (n = 310,000); note: % is set by controls: 0 for no effect and ±100 for the full control effect
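Luciferase-expressing P. falciparum in infected erythrocytes (2% hematocrit, 0.1% parasitemia final) in RPMI 1640/0.5% Albumax were exposed to compound for 48 hours at 37 C, 5% CO2; growth read as luminescence.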
* marks the source's active call; other numbers are inactive results; ? = inconclusive; nt = no result shown; [ ] = dose if it differs, or a comment. Shown are actives, neighbours in structure and some others; about 12% of the full set was active somewhere. Unless noted, calls come from the whole dose curve; as a rule, active = well fitted curve in the direction sought with a large enough effect; inconclusive = small, poorly fitted or top-dose-only effect, or another doubt; inactive = no such curve, though single readings can be large; an effect the other way counts as inactive or inconclusive. Potency is the fitted concentration of half-maximal effect.

SMILES	Pf growth 96h	Sm TGR block	SARS PLP yeast	Pf growth 48h
Cc1ccc(/C=C/C(=O)Nc2cccc3ncccc23)o1	25%	8.9µM*	-3%	-1%
CCc1cccc(C)c1NC(=O)C(CC)Sc1nc2ccncc2[nH]1 (stereo not drawn)	nt	2%	nt	nt
O=C(NC(=S)NCCc1ccccc1)c1ccccc1	18%	18µM*	17%	32%
CC(=O)C(N=Nc1ccccc1)(Sc1nnc(-c2ccccc2)n1-c1ccccc1)C(C)=O	12µM*	6%	-9%	?
CC[N+](CC)(CC)CCOc1cccc(OCC[N+](CC)(CC)CC)c1OCC[N+](CC)(CC)CC	26%	-26%	nt	16%
COc1cc(C(=O)OCC(=O)N2CC(C)OC(C)C2)cc(OC)c1OC (stereo not drawn)	15%	0%	-2%	-3%
CC(=O)OC1CCC2(C)C(COc3ccc4ccc(=O)oc4c3)C(C)(O)CCC2C1(C)C (stereo not drawn)	9.3µM*	-1%	-12%	?
CC1CC(C)CN(C(=O)c2ccc3ccccc3c2)C1 (stereo not drawn)	?	-1%	-5%	0.83µM*
CC(C(=O)Nc1cc(C(F)(F)F)ccc1Cl)n1nnc2sc3c(c2c1=O)CCCC3 (stereo not drawn)	nt	1%	nt	nt
O=C(O)[C@@H]1Cc2ccccc2N1	?	56µM*	0%	?
CCOC(=O)c1cnc2ccc(OC)cc2c1NCc1ccccc1	?	-1%	-19%	12µM*
COc1ccc(O[C@H]2C=C[C@@H](c3ccccc3)O[C@@H]2COC(=O)CC/C(C)=N/OC[C@@H](O)COCc2ccco2)cc1	?	-29%	5%	?
Cc1ccc(C(=O)NCCN2C3=NC[C@H](C(C)C)N3C[C@H]2Cc2ccc(O)cc2)cc1Br	2.6µM*	-29%	-1%	4.7µM*
CNNC(=S)Nc1cccc(C(F)(F)F)c1	?	7%	-1%	4.1µM*
COc1cc(OC)cc(C(=O)Nc2ccc(Cn3ccnc3)cc2)c1	22%	0%	0%	?
COC(=O)c1c(-c2cccs2)csc1NC(=O)c1ccc(C(C)C)cc1	nt	0%	nt	nt
N#Cc1c(-c2ccco2)cc(-c2ccccc2)[nH]c1=O	18%	8.9µM*	1%	21%
COc1cc(NC(=O)CSc2nc3ccccc3cc2Cc2ccccc2)cc(OC)c1	?	2%	3%	12µM*
Cc1cc(O)c(C(c2ccccc2)N2CCN(c3ccc(F)cc3)CC2)c(=O)n1Cc1ccco1 (stereo not drawn)	nt	3.5µM*	nt	nt
O=C(O)c1ccccc1C(=O)NCc1c(Cl)cccc1Sc1ccc(Cl)cc1	27%	-9%	0%	-2%
CCOC(=O)c1ccccc1NC(=O)c1ccc2c(SCC(=O)O)c3c(nc2c1)CCCC3	?	-15%	-1%	2.3µM*
COc1ccccc1-c1nnc2n(CCc3ccccc3)c(=O)c3ccccc3n12	nt	-3%	nt	nt
CC1CCN(c2oc(-c3ccc(F)cc3)nc2C#N)CC1	24%	-4%	-3%	51%
COc1ccc(-c2cc(-c3ccc(C)cc3)nc3c2COc2ccccc2-3)cc1	nt	-1%	nt	nt
CCOC(=O)c1cc(S(=O)(=O)N2CCCC2)cn1C	20%	1%	-6%	1%
SMILES	Pf growth 96h	Sm TGR block	SARS PLP yeast	Pf growth 48h
COc1cc(OC)cc(C(=O)Nc2ccc(N3CCOCC3)cc2N2CCOCC2)c1	13µM*	-6%	11%	?
CCOC(=O)C1=C(C)N=c2s/c(=C3/C(=O)Nc4ccccc43)c(=O)n2C1c1ccc(C)cc1 (stereo not drawn)	?	20µM*	-4%	-21%
O=c1[nH]c(C2CCN(S(=O)(=O)c3ccccc3F)CC2)nc2c1nnn2Cc1ccc(OC(F)(F)F)cc1	?	1%	10%	?
COc1ccc(NC(=O)COc2ccc(N(C)S(=O)(=O)c3ccc(Cl)cc3)cc2)cc1	?	-6%	nt	12µM*
Cc1nnc(C)c2c(C)n(C(C)c3ccccc3)c(C)c12 (stereo not drawn)	-8%	-4%	12%	8.3µM*
O=C(Nc1nc2c(Br)cccc2s1)C1CC1	53%	0%	-33%	34%
COC(=O)c1cc(C(=O)OC)n(Cc2ccc(F)cc2)c1C	?	2%	1%	-9%
Cc1nc(N2CCN(Cc3ccccc3)CC2)[nH]c(=O)c1C	2.6µM*	-12%	1%	19%
CCN(CC)CCNC(=O)CSc1nc2nc(C)c(Cc3ccccc3)c(C)n2n1	nt	4%	nt	nt
CCCN(CC(=O)Nc1ccccc1OC)C(=O)c1nc2nc(C)ccn2n1	nt	nt	-1%	nt
CC(C)(C)OC(=O)N1CCC2(CC1)Oc1ccc(F)cc1C(=O)C21CC(c2cccnc2)=NO1 (stereo not drawn)	?	-10%	2%	10µM*
CCC(C)NC(=O)CCc1c(C)nc2c(c(C)nn2-c2ccccc2)c1C (stereo not drawn)	-16%	-2%	-1%	?
COc1ccc(CNC(=O)C2CCN(C(=O)c3ccc(-n4ccc5ccccc54)s3)CC2)cc1	nt	-9%	nt	nt
O=C(NCc1ccc2[nH]c3c(c2c1)CCCC3)c1ccc(S(=O)(=O)N2CCCC2)cc1	13µM*	2%	1%	0%
CC(NCc1ccccc1O)C12CC3CC(CC(C3)C1)C2 (stereo not drawn)	0.1µM*	9%	0%	0.066µM*
O=C(NCCc1ccccn1)c1cc(-c2ccc(Cl)c(Cl)c2Cl)nc2ccccc12	?	-12%	-13%	?
CCN(C(=O)Cn1c(SCC(=O)Nc2ccc(OC)cc2)nc2ccccc21)c1cccc(C)c1	nt	-1%	nt	nt
CCOC(=O)c1ccccc1NC(=O)CSc1cn(CC(=O)N2CCCCC2)c2ccccc12	nt	0%	nt	nt
COc1cccc(NC(=O)CN(C)C(C)C(=O)NC(=O)NC2CCCCC2)c1 (stereo not drawn)	?	-14%	-1%	?
Cn1c2ccccc2c(=O)c2cc(C#Cc3cccc(N)c3)ccc21	-2%	-1%	0%	15%
COC(=O)C1CCN(c2ccc(Cl)nn2)CC1	?	-1%	0%	1.5µM*
O=C(O)C(c1ccccc1)N1C(=O)/C(=C\c2ccc(-c3ccccc3Cl)o2)SC1=S (stereo not drawn)	?	14µM*	0%	-13%[0.00184 µM]
COc1ccc(C(=O)NCC(c2ccco2)S(=O)(=O)c2ccccc2)cc1 (stereo not drawn)	nt	-18%	nt	nt
CC(C)c1ccc(N2C(=O)N(Cc3ccccc3Cl)c3ccccc3S2(=O)=O)cc1	nt	6%	nt	nt
COc1ccc(NC(=O)CSc2nc3ccccc3c(=O)n2CCCN2CCCCC2)c(OC)c1	9.3µM*	1%	20%	nt
Cc1c(Cl)cccc1NC(=O)Cn1c(=O)cc(C)c2c(C)nn(-c3cccc(F)c3)c21	nt	2%	nt	nt
Cc1ccccc1N1CC(C(=O)Nc2nnc(SCCN3CCOCC3)s2)CC1=O (stereo not drawn)	4.1µM*	-3%	-1%	?
